High-throughput results from PubChem.
A selection: hits, their analogues and other compounds. The true share with any hit is near 4.8%.
DAX1 inh-1 – inhibitors of DAX1 repression of SF-1 activated StAR promoter | HEK293T StAR-luciferase reporter, SF-1/DAX-1 repression relief | inhibition, % at 6.8 µM | actives 1.1% (n = 370,000) | AID 652010;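 active means inhibition above the mean over all tested compounds plus 3 SD, cut at about 3.6% in these data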;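 further: 0% = DAX-1 cells with DMSO and 100% = cells lacking DAX-1 with DMSO; higher inhibition means more luminescence from relief of DAX-1 repression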
ssDAF12 agonist – activates DAF-12 receptor from parasite S. stercoralis; HEK293 ssDAF-12/GRIP1 lit1-tk-luc reporter, luminescence; % of 3 µM dafachronic acid response; activation, % at 6.8 µM; actives 1% (n = 370,000); AID 652126;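 active means activation above the mean over all tested compounds plus 3 SD, cut at about 0.9% in these data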;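 further: 0% = DMSO-only wells and 100% = 3 µM delta7-dafachronic acid wells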
DAX1 inh-2 – inhibits human nuclear receptor DAX1. actives 0.99% (n = 340,000). HEK293 Gal4-DAX1 luciferase reporter, luminescence. inhibition, % at 6.75 µM. AID 504766. P51843;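 active means inhibition above the mean over all tested compounds plus 3 SD, cut at about 4.2% in these data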;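 further: 0% = DAX1-transfected cells with DMSO and 100% = empty-vector control cells with DMSO; inhibition shows as a rise in luminescence from relieved DAX1 repression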
Target sequence (P51843 207-470 limits assumed): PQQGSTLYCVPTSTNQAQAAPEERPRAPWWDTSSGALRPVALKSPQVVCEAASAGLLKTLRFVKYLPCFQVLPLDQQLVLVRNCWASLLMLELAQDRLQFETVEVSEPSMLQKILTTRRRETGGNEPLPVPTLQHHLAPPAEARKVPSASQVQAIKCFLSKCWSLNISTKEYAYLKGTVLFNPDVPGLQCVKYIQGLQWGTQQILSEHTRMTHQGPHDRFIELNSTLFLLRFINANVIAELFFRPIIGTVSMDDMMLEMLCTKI
hgDAF-12 ag – activates the H. glycines DAF-12 receptor ligand-binding domain; activation, % at 6.8 µM; actives 1.8% (n = 370,000); HEK293 GAL4-hgDAF12 UAS-luciferase reporter, agonist luminescence; normalized to butyrate control; AID 687014;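 active means activation above a cutoff set at the mean of all screened compounds plus 3 SD, cut at about 10% in these data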;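 further: 0% = DMSO wells and 100% = sodium butyrate wells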
Rev-erbA mod – modulators of human Rev-erb alpha DNA binding | Rev-erbα–FITC-DNA binding, fluorescence polarization, 90 min | actives 0.79% (n = 370,000) | AID 1259318 | P20393 | activity, % at 10 µM;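 active means activity above about 14%, limit read from the data; passing the limit was not always enough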;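 further: 0% = DMSO wells with 35 nM protein and 100% = DMSO wells with 750 nM protein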
hcDAF12 agonist – activators of H. contortus DAF-12 nuclear receptor | HEK293 hcDAF-12 lit1-tk-luc reporter, luminescence; 0% DMSO, 100% Δ7-dafachronic acid | activation, % at 6.8 µM | actives 1.4% (n = 370,000) | AID 652067;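 active means activation above the mean of all tested compounds plus 3 SD, cut at about 5.5% in these data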;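 further: 100% = response to 3 µM Δ7-dafachronic acid high control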
DAX1 conf – NR0B1 (human) inhibition, confirmation | shares compounds with DAX1 inh-1 | HEK293T StAR-promoter luciferase reporter, SF-1/DAX-1 repression | inhibition, % at 6.8 µM | actives 87% (n = 2,400);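 active means inhibition above the average of every tested compound plus 3 SD, cut at about 3.8% in these data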;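 further: 0% = DAX-1 cells with DMSO and 100% = no DAX-1 control cells with DMSO; active compounds raise luminescence by relieving repression of the StAR reporter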
SF1 mutant ctr – counter-screen for DAX1 inhibitors: nonselective inhibitors with SF-1 AF2 mutant; shares compounds with DAX1 inh-1; HEK293 StAR-luciferase, luminescence; inhibition, % at 6.8 µM; actives 78% (n = 2,400);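 active means inhibition above the mean of all tested compounds plus 3 SD, cut at about 3% in these data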;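 further: 0% = DAX-1 transfected cells with DMSO and 100% = cells without DAX-1 with DMSO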
* marks the source's active call; other numbers are inactive results; . = no result given.

SMILES	DAX1 inh-1	ssDAF12 agonist	DAX1 inh-2	hgDAF-12 ag	Rev-erbA mod	hcDAF12 agonist	DAX1 conf	SF1 mutant ctr
COc1ccc(Cc2nc3ccc(C(=O)N4CCOCC4)cc3o2)cc1	5.4*	0	2	10	0	4	7.4*	3.8*
Cn1ccnc1SCC(=O)Nc1ccc(SC(F)F)cc1	6.2*	0	1	5	2	2	8.4*	5.3*
CC1Sc2ccc(C(=O)OCc3ccccc3Cl)cc2NC1=O (stereo not given)	6.1*	-1	2	6	-3	2	7.3*	5.9*
O=C(CCN1C(=O)/C(=C\C=C\c2ccccc2)SC1=S)Nc1cccc(C(=O)O)c1	4.9*	-1	2	2	0	0	6.2*	2
Cc1ccc(NC(=O)c2cnccn2)nc1	4.6*	-1	1	8	4	5	5.0*	3.3*
C[C@@H]1CN([C@H](C)CO)C(=O)CCCn2nncc2CO[C@@H]1CN(C)S(=O)(=O)c1ccc2c(c1)OCCCO2	4.8*	-1	1	3	-8	2	2	2
Cc1ccc2nc(SC(C)C(=O)N3CCOCC3)[nH]c2c1 (stereo not given)	7.3*	-1	2	11*	-4	4	6.2*	5.0*
COC(=O)[C@]12C[C@H](CC(=O)N3CCN(C(=O)C4CC4)CC3)C(=O)N(Cc3ccc(Cl)cc3Cl)C1=C[C@H](C1CCCC1)O[C@@H]2C	-1	-1	.	2	2	-1	.	.
C[C@H]1COc2cc(Br)ccc2S(=O)(=O)N1Cc1cn(Cc2ccccc2)nn1	1	-2	.	0	-7	-1	.	.
Cn1nccc1C(=O)Nc1ccc2c(c1)OCO2	4.7*	-1	0	9	8	2	5.8*	3.9*
CCSc1nnc(-c2cccs2)o1	1	-1	0	1	2	0	.	.
CN(Cc1ccccc1Cl)C(=O)CN1C(=O)C2(OCCCO2)c2ccccc21	1	-1	.	-2	-2	-3	.	.
CCN(CC)C(=O)CSc1nc(-c2ccccc2)ccc1C#N	0	-1	-2	-3	1	0	.	.
CCc1ccc(CNC(=O)Cc2ccc(NC(=O)C3=C(C)OCCS3)cc2)cc1	15*	0	0	9	-13	5	21*	-4
Cc1nc2cc(NC(=O)c3ccco3)ccc2n1C	7.7*	0	0	12*	0	2	11*	7.4*
CCc1ccc(OCC(=O)Nc2cccc3nsnc23)cc1	0	-1	0	0	-2	0	.	.
Cc1c(C(=O)OCC(C)C)[nH]c2c1C(=O)CC(c1ccco1)C2 (stereo not given)	6.3*	-1	-2	-5	0	-2	9.0*	-8
CC(c1ccccn1)N(C)C(=O)c1ccc2nc(Cc3ccccc3F)oc2c1 (stereo not given)	4.8*	-1	2	8	-4	3	5.3*	4.4*
COc1cccc(/C=C2/Sc3ccc(C(=O)NCCN4CCCC4)cc3NC2=O)c1	10*	-1	0	3	13	0	4.6*	3.2*
COC(=O)C1CN(CCc2ccccc2)CCS(=O)(=O)N1Cc1ccc(C)cc1 (stereo not given)	-1	-1	.	1	-8	-2	.	.
CCN=c1scc(-c2ccco2)n1/N=C/c1ccc(OC)c(O)c1	5.0*	0	2	10	-2	3	15*	7.3*
CCCc1cc(=O)n2[nH]c(-c3ccc(Cl)cc3)cc2n1	1	1	2	10	-1	3	.	.
CC(=O)Nc1nc2ncccn2c1-c1ccc(C)cc1	0	-1	.	-1	4	-1	.	.
COc1ccc(C(CNC(=O)c2oc3ccc(OC)cc3c2C)N2CCCC2)cc1 (stereo not given)	5.0*	-1	0	2	-1	0	6.1*	4.2*
CN1CCN(C(=O)c2ccc3c(Cl)c4c(nc3c2)CCCC4)CC1	5.8*	-1	0	1	-4	0	4.8*	2
SMILES	DAX1 inh-1	ssDAF12 agonist	DAX1 inh-2	hgDAF-12 ag	Rev-erbA mod	hcDAF12 agonist	DAX1 conf	SF1 mutant ctr
O=C1Nc2ccccc2N(C(=O)c2ccc(-c3ccccc3)cc2)C1c1nc2ccccc2[nH]1 (stereo not given)	20*	1	.	26*	-1	9.1*	8.2*	4.8*
O=C(CC1SC(N2CCCCC2)=NC1=O)Nc1cccc(C(=O)Nc2ncccc2O)c1 (stereo not given)	7.9*	0	1	11*	10	3	9.7*	9.1*
Cc1ccc(O)c(C(C)c2c[nH]c3ccccc23)c1 (stereo not given)	0	0	.	-1	3	4	.	.
O=C(NCc1nc2ccccc2[nH]1)c1ccco1	0	-1	0	2	-1	0	.	.
COC(=O)C1CN(Cc2ccccc2)CCS(=O)(=O)N1Cc1cn(Cc2ccccc2Br)nn1 (stereo not given)	-1	-1	.	3	-2	0	.	.
O=C1CC(c2ccccc2)CC2=C1C1(CCCC1)N=C(Nc1nc3ccccc3o1)N2 (stereo not given)	4.5*	-1	.	4	-3	3	1	-1
Cc1cccc(NC(=O)c2ccc3c(=O)n4c(nc3c2)CCCCC4)n1	7.0*	-1	-1	8	-1	5	6.2*	3
Cc1cccc(C)c1N/C=C/c1onc(C)c1[N+](=O)[O-]	0	-1	0	-2	2	0	.	.
CC(C)(C)c1csc(NC(=O)C2COc3ccccc3O2)n1 (stereo not given)	5.0*	-1	1	10	-1	1	2	3
COc1ccc(-c2cc3nc4n(c(=O)c3s2)CCC4)cc1	6.6*	0	-5	7	-3	5	7.3*	-1
COC(=O)c1cc2c(c3c4cc(OC)ccc4n(S(=O)(=O)c4ccc(F)cc4)c13)C(=O)N(Cc1ccccc1)C2	0	-1	.	1	1	-1	.	.
C[C@@H](O[Si](c1ccccc1)(c1ccccc1)C(C)(C)C)[C@@H]1NC(=O)[C@@H]2C[C@]3(Br)c4ccccc4N(S(=O)(=O)c4ccccc4)[C@@H]3N2C1=O	.	-2	.	4	-6	0	.	.
Cc1ccc(NC(=O)c2cc(Cl)nc3ccccc23)cc1	0	-1	0	1	2	2	.	.
CN1CCN(C(=O)c2cc(COc3ccccc3)on2)[C@@H](c2ccccc2)C1	5.8*	1.1*	1	11*	-3	4	6.0*	2
CC(C)N1CCCCC(NC(=O)c2ccc(F)cc2)C1=O (stereo not given)	0	-1	.	0	10	-1	.	.
